The entries come from a sample that favours hits as a whole.
TTR transcr act = TTR transcription activation, primary screen | SH-SY5Y TTR promoter Gaussia luciferase, luminescence; 100% = recombinant luciferase protein wells | activation, % at 16.7 µM | 92,000 compounds, 1.3% hits;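 active means activation above the mean of all tested compounds plus 3 SD, cut at about 9.5% in these data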;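 further: cells exposed to compounds for one day before reading; 0% = median of all test compound wells on the plate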
TTR inh HuH7 = decreases TTR transcription in HuH7 cells in activator counter-screen; inhibition, % at 16.7 µM; shares compounds with TTR transcr act; HuH7 TTR promoter-Gaussia luciferase reporter, luminescence; 1,100 compounds, 4% hits; AID 1117279;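 active means average inhibition above the solvent-only control wells' mean plus 3 SD, cut at about 15% in these data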;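 further: 0% = cells with DMSO only and 100% = cells with inhibitor control FD; inhibitors lower well luminescence so higher value means more inhibition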
TTR act confirm = confirmation of human transthyretin transcription activators. shares compounds with TTR transcr act. SHSY5Y TTR promoter Gaussia luciferase, luminescence; 100% = purified Lucia enzyme wells, no cells. activation, % at 16.7 µM. 1,100 tested, under 10 active;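 active means mean activation above a set limit taken from the earlier primary screen, cut at about 11% in these data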;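 further: 0% = DMSO-treated cells and 100% = recombinant Lucia luciferase without cells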
* marks the source's active call; other numbers are inactive results.

Results for Nc1nnc(CSCc2ccccc2Cl)s1 ?
TTR transcr act: -0.2

What do the screens show for `CS/C(=C\[N+](=O)[O-])Nc1ccc(OC(F)(F)F)cc1`?
TTR transcr act: -2.0

Results for O=C(COC(=O)c1ccc([N+](=O)[O-])o1)NCc1ccc2c(c1)OCO2 ?
TTR transcr act: 1.9

What do the screens show for `Cc1ccc(S(=O)(=O)N(C)C[C@H]2Oc3cc(Br)ccc3S(=O)(=O)N([C@H](C)CO)C[C@@H]2C)cc1`?
TTR transcr act: 5.8

What do the screens show for `O=C(COc1c(Cl)cc(Cl)cc1Cl)N/N=C/c1ccc[nH]1`?
TTR transcr act: 9.1

What do the screens show for `CCn1c(CCNC(=O)c2ccccc2Cl)n[nH]c1=S`?
TTR transcr act: 21.9*; TTR inh HuH7: -4.7; TTR act confirm: 0.4

Results for O=C(NC12CC3CC(CC(C3)C1)C2)c1ccco1 ?
TTR transcr act: -0.9

How did CCCc1ccc2c(C)cccc2n1 do in these assays?
TTR transcr act: -0.2

Results for C[C@@H]1CCN(C2CC2)S(=O)(=O)c2c(cccc2N2CC[C@@H](N(C)C)C2)O1 ?
TTR transcr act: 2.2

How did Cc1ccc(C#N)c(SCc2cccc(Br)c2)n1 do in these assays?
TTR transcr act: 12.6*; TTR inh HuH7: -11.3; TTR act confirm: 8.2

How did CCCCCCCC(=O)NC1=NC(=O)C(C)(C)S1 do in these assays?
TTR transcr act: 12.6*; TTR inh HuH7: 3.4; TTR act confirm: 0.6

What do the screens show for `Cc1ccnn1CC(=O)N/N=C/c1cccs1`?
TTR transcr act: -0.8

How did Cn1c(SCc2ccccc2)nnc1-c1ccc2nonc2c1 do in these assays?
TTR transcr act: 1.0

What do the screens show for `NC(=O)C1CCN(c2ccnc(Cl)n2)CC1`?
TTR transcr act: 1.5

What do the screens show for `COC(=O)[C@]12C[C@H](CC(=O)NCc3cccs3)C(=O)N(Cc3ccc4c(c3)OCO4)C1=C[C@H](C(C)C)O[C@@H]2C1CC1`?
TTR transcr act: -0.2

How did CCOC(=O)[C@@H]1CSCCS(=O)(=O)N1 do in these assays?
TTR transcr act: 5.5

How did O=C(CNS(=O)(=O)c1ccc(C(=O)N2CCOCC2)cc1)N1CCOCC1 do in these assays?
TTR transcr act: 1.4

What do the screens show for `Cc1ccc(CN(C)C[C@H]2OCc3cnnn3CCCC(=O)N([C@H](C)CO)C[C@@H]2C)cc1`?
TTR transcr act: 2.4

What do the screens show for `O=C(c1nc2nc(-c3ccccc3)cc(C(F)(F)F)n2n1)N1CCCCC1`?
TTR transcr act: 11.0*; TTR inh HuH7: -2.9; TTR act confirm: 0.1

What do the screens show for `CCC/C(=N\NC(=O)c1ccccc1C)c1ccccc1`?
TTR transcr act: 10.3*; TTR inh HuH7: 3.5; TTR act confirm: -1.4

What do the screens show for `O=C(NCC(c1ccco1)N1CCCC1)c1ccc(-n2cccn2)cc1` (configuration not stated)?
TTR transcr act: -0.9

Results for C[C@H]1[C@H](NC(=O)c2cccc(C(F)(F)F)c2)CC[C@@]23CCCN2C(=O)CCC[C@@H]13 ?
TTR transcr act: -1.1

How did Cc1cccc(CN2C[C@]34C=C[C@@H](C[C@@H]3S2(=O)=O)O4)c1 do in these assays?
TTR transcr act: -1.4

What do the screens show for `CCN1C(=O)[C@@H]2[C@H](C1=O)[C@@H]1C(=O)Nc3ccccc3C(=O)N1[C@@H]2c1ccc(OC)cc1`?
TTR transcr act: 10.7*; TTR inh HuH7: -11.7; TTR act confirm: -0.1

What do the screens show for `C/C(=N/NS(=O)(=O)c1ccc(Cl)cc1)c1ccncc1`?
TTR transcr act: 3.6

How did CCCN(N=Nc1cccc([N+](=O)[O-])c1)c1cccc([N+](=O)[O-])c1 do in these assays?
TTR transcr act: -1.6

Results for NNC(=O)c1nn(-c2ccc(Cl)cc2)cc1O ?
TTR transcr act: 4.1

Results for CC(=O)NC(c1ccccc1)c1nc(-c2csc3ccccc23)cs1 (configuration not stated) ?
TTR transcr act: -0.1

What do the screens show for `CCCC1=C(C(=O)OCC)C(c2cccs2)n2ncnc2N1` (configuration not stated)?
TTR transcr act: -1.3

Results for C/C=C\C(=O)Nc1cccc(C2=NOC3(C2)C[C@@H](C(N)=O)N(C(=O)C2(C)CC2)C3)c1 (some centres not stated) ?
TTR transcr act: 1.6

Results for CCOC(=O)CN(C(=O)COc1nc(C)cc(C)c1C#N)c1ccc(F)cc1 ?
TTR transcr act: -0.8

How did Cc1nc2sc(C(=O)NCc3ccc4c(c3)OCO4)c(N)c2c(C)c1Cl do in these assays?
TTR transcr act: 0.5

What do the screens show for `CC(O)(c1ccc(F)c(F)c1)c1nc(-c2ccc(Cl)cc2)cs1` (configuration not stated)?
TTR transcr act: -0.4

How did O=S(=O)(c1ccc(SCCOc2ccc(Cl)cc2)nc1)N1CCCC1 do in these assays?
TTR transcr act: 20.8*; TTR inh HuH7: 6.6; TTR act confirm: -1.0
